A selection: hits, their analogues and other compounds. The true share with any hit is near 1.7%.
CCHF vOTU inh-1 = CCHFV vOTU protease inhibition | actives 0.55% (n = 370,000) | Pep-AMC fluorescence | inhibition, % at 11.5 µM; also: 0% = vehicle wells with enzyme and 100% = no enzyme wells
Mtb bLac sens = beta-lactam sensitization of Mtb H37Rv; AID 434955; inhibition, % at 25 µM; M. tuberculosis H37Rv growth with meropenem, percent inhibition; actives 0.27% (n = 330,000); call rule not given here;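 also: growth measured after seven days incubation then overnight dye step; 0% = bacteria only wells and 100% = bacteria with antibiotic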
RecA intein inh = Mtb RecA intein splicing inhibition. P9WHJ3. cell-free RecA intein splicing, fluorescence. inhibition, % (no concentration beside the values). actives 0.75% (n = 290,000); in the data active = inhibition above about 30%;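 also: 0% = vehicle wells and 100% = reference inhibitor control wells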
Target sequence (P9WHJ3 whole entry, looked up): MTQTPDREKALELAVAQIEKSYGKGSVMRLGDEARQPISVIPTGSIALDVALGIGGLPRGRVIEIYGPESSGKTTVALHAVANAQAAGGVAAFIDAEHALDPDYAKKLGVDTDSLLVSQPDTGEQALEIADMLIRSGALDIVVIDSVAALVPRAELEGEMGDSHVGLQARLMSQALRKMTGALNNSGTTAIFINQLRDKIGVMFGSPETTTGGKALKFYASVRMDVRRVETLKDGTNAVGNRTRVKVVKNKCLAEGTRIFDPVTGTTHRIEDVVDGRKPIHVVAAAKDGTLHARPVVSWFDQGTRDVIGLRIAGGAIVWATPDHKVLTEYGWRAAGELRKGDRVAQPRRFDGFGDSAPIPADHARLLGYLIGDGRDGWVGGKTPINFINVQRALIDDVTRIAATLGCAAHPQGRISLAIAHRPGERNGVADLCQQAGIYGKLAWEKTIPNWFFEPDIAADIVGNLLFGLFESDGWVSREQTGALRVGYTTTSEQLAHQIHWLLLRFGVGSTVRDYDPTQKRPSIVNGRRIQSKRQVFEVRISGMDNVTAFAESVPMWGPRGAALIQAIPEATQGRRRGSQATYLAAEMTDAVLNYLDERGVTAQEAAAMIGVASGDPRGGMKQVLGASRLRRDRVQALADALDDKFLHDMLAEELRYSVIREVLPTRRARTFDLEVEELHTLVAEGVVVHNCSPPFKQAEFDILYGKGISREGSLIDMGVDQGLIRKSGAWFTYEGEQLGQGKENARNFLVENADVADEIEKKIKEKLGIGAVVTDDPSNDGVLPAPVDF
Mtb hypoxia inh = Mtb hypoxia fluorescent reporter inhibition; M. tuberculosis hypoxia-regulated fluorescent reporter, fluorescence; fluorescence inhibition, % (no concentration beside the values); actives 0.1% (n = 300,000); AID 1159583; in the data active = fluorescence inhibition mostly above about 23%, no sharp cut-off; inactive = mostly below about 17%
PfHsp40 rescue = rescue of PfHsp40-mediated yeast toxicity; actives 0.68% (n = 340,000); growth rescue, % at 12.5 µM; S. cerevisiae expressing PfHsp40, growth rescue, ATP luminescence; in the data active = growth rescue above about 28%, passing the limit was not always enough;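 also: yeast W303a lacking pdr1 and pdr3 grown in galactose medium; growth measured after three days at 30 °C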
CCHF vOTU inh-2 = confirmation of CCHF virus vOTU protease inhibitors. Recombinant CCHFV vOTU, Pep-AMC fluorescence. actives 17% (n = 1,900). shares compounds with CCHF vOTU inh-1. inhibition, % at 11.5 µM
Starred values were filed as active, the others as inactive; / = no result shown. Rule as the data show it, unless noted: active = inhibition above about 30%; inactive = the rest.

SMILES	CCHF vOTU inh-1	Mtb bLac sens	RecA intein inh	Mtb hypoxia inh	PfHsp40 rescue	CCHF vOTU inh-2
O=C(c1ccc(COc2ccc(Cl)cc2)o1)N1CCN(Cc2ccc3c(c2)OCO3)CC1	30*	90	13	3	1	6
CC=C1COC(C(=O)NCCN2CCCC2)(C(F)(F)F)C=C1C=C1CCCCC1 (stereo unspecified)	/	/	/	9	/	/
CC(=O)c1cccc(NC(=O)C2(C)Cc3c(-c4cccc(C(F)(F)F)c4)ccnc3O2)c1 (stereo unspecified)	33*	/	/	/	/	5
O=C(C1CC=CC2CCN(C3CC3)C(=O)C21)N1CCN(c2ccccc2)CC1 (stereo unspecified)	/	/	/	-12	/	/
CC(C)=CCC[C@](C)(OC1OC(COC2OCC(OC3OCC(O)C(O)C3O)C(O)C2O)C(O)C(O)C1O)C1CC[C@]2(C)C1C(O)CC1[C@@]3(C)CCC(O)C(C)(C)C3C(O)C[C@]12C (stereo partly specified)	/	/	/	7	/	/
Cc1ccc(S(=O)(=O)N2[C@@H](c3ccc(C(C)(C)C)cc3)C(C(=O)O)=CC[C@H]2c2cccc(Cl)c2)cc1	38*	4	/	-8	-1	11
COc1ccc(C2=CC(=O)CC(c3ccc(Cl)cc3)C2)cn1 (stereo unspecified)	/	/	/	10	/	/
Cc1cccc(NC(=O)CN2C(=O)N/C(=C\c3ccccc3OCc3ccc(C(=O)O)cc3)C2=O)c1	11	-1	/	16	-1	/
Cc1ccc(C(=O)NN=Cc2ccc(-c3cccc(Cl)c3)o2)cn1	/	/	/	5	/	/
O=C(CCCCCN1C(=O)C2C3C=CC(C3)C2C1=O)Nc1ccc2ncccc2c1 (stereo unspecified)	69*	/	/	/	/	18
CC(=O)c1c(C)[nH]c(C(=O)OCC(=O)NNC(=O)c2ccc([N+](=O)[O-])cc2)c1C	35*	23	/	5	0	-12
O=C1CCCC2=C1C(c1ccc(Br)cc1)c1c([nH]c(=S)[nH]c1=O)N2 (stereo unspecified)	6	4	0	-1	0	/
O=C(/C=C/c1ccccc1)Nc1cc(NC(=O)/C=C/c2ccccc2)cc(C(=O)O)c1	36*	10	4	-9	2	8
COc1ccccc1NS(=O)(=O)c1cc(NC(=NS(=O)(=O)c2ccccc2)c2ccc(F)cc2)ccc1Cl	/	/	/	-3	/	/
COC1=C(Nc2ccccc2)C(=O)c2ccccc2C1=O	15	11	8	-2	-2	/
O=C1/C(=C\c2ccc(O)c(O)c2)SC(=S)N1Cc1ccccc1	13	10	23	21	8	/
CN(C)c1ccc2nc3ccc(=O)cc-3sc2c1	76*	/	/	/	/	50*
CC(=O)Nc1cc(-c2cccc(NS(C)(=O)=O)c2)cn2c(-c3cccc(C(F)(F)F)c3)cnc12	7	/	/	/	/	/
Cn1c(N)c(C(=O)COC(=O)c2ccc([N+](=O)[O-])o2)c(=O)n(C)c1=O	44*	99	-4	/	-1	-5
CCCNC(=O)C=Cc1ccc(S(=O)(=O)Nc2ccccc2OC)cc1	/	/	/	0	/	/
CCc1nnc(NN=Cc2ccc(-c3ccc([N+](=O)[O-])cc3)o2)n1N	/	/	/	16	/	/
COc1cc(/C=C/C(=O)c2ccc(NS(=O)(=O)c3ccc(C)cc3)cc2)cc(OC)c1O	11	6	-4	-18	3	/
CCCCCCCCN1C(=O)[C@H](CC(=O)N2CCN(C(=O)c3ccco3)CC2)C[C@@]2(C(=O)OC)CC(C)(C)CC=C12	32*	/	/	/	/	11
COc1ccc(CC2CN3C(=NCC3Cc3ccccc3)N2CCNC(=O)c2ccc(C)c(Br)c2)cc1 (stereo unspecified)	/	/	/	16	/	/
COc1ccc(C=N/N=C2/NC(=O)C(CC(=O)O)S2)cc1OCc1ccccc1Cl (stereo unspecified)	/	/	/	-17	/	/
CCCCC[C@@H]1C=C(C(=O)O)[C@H](c2cccc(C)c2)N1S(=O)(=O)c1ccc(C)cc1	32*	6	/	-4	7	5
CN1c2ccccc2C(C)(C)C12C=Nc1c(cc(N3CCOCC3)c3ccccc13)O2 (stereo unspecified)	102*	/	46*	/	-2	-16
COC(=O)C1=C(c2ccccc2OCc2ccccc2)CC2CCC1N2C(=O)NCc1ccccc1 (stereo unspecified)	/	/	/	4	/	/
O=C(O)c1cccc(NC(=S)N/N=C/c2ccccc2OCc2ccc(Br)cc2)c1	30*	8	16	/	0	12
